± gives the standard deviation of the averaged measurements.

The subject of the experiment is BJ5TA. Put plainly: nucleolar normality score relative to DMSO (fraction of DMSO control); RPE1 is a non-cancer human cell line; higher = more normal nucleoli (less nucleolar stress). The protocol: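 Selected screen hits were validated in hTERT lines (BJ5TA, CHON-002, RPE1) and cancer lines (DLD1, HCT116). Cells were immunostained for nucleolin and UBF and the nucleolar normality score was measured per field of view, with 4 fields per drug. Scores are normalized to each cell line's own DMSO control. Dose and time are not stated for this panel.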
`CC(C)C[C@H](NC(=O)[C@H](CCc1ccccc1)NC(=O)CN1CCOCC1)C(=O)N[C@@H](Cc1ccccc1)C(=O)N[C@@H](CC(C)C)C(=O)[C@@]1(C)CO1` [Carfilzomib] came in with a nucleolar normality score of 0.328 ± 0.027. With `CN(C)CCNC(=O)c1cccn2c(=O)c3cc4ccccc4cc3nc12` the figure was 0.0738 ± 0.013; with `CN1CC[C@H](c2c(O)cc(O)c3c(=O)cc(-c4ccccc4Cl)oc23)[C@H](O)C1` [Flavopiridol], 0.202 ± 0.03. Next, `CC(C)c1c2cc(-c3ccnc(NC4CCC(NC5CCOCC5)CC4)n3)ccc2nn1C` (configuration not stated): 0.317 ± 0.025; `Cc1nc(-c2cn3c(n2)-c2ccc(-c4cnn(C(C)(C)C(N)=O)c4)cc2OCC3)n(C(C)C)n1` [Taselisib]: 0.347 ± 0.013. With `COc1cccc2c1C(=O)c1c(O)c3c(c(O)c1C2=O)C[C@@](O)(C(=O)CO)C[C@@H]3O[C@H]1C[C@H](N)[C@H](O)[C@H](C)O1` [Doxorubicin] the figure was 0.129 ± 0.025; with `CC(C)n1nc(-c2ccc3oc(N)nc3c2)c2c(N)ncnc21` [Sapanisertib], 0.418 ± 0.049. `Cc1cnc(CNC(=O)c2c(=O)c3ccc(N4CCCN(C)CC4)nc3n3c2sc2ccccc23)cn1`: the nucleolar normality score turned out to be 0.107 ± 0.0069. Next, `COC[C@H](NC(=O)c1cnc(C)s1)C(=O)N[C@@H](COC)C(=O)N[C@@H](Cc1ccccc1)C(=O)[C@@]1(C)CO1` [Oprozomib]: 0.449 ± 0.043; `C=CCNC1=C2C[C@@H](C)C[C@H](OC)[C@H](O)[C@@H](C)/C=C(\C)[C@H](OC(N)=O)[C@@H](OC)/C=C\C=C(/C)C(=O)NC(=CC1=O)C2=O`: 0.306 ± 0.0062; `CC(C)c1cc(C(=O)N2Cc3ccc(CN4CCN(C)CC4)cc3C2)c(O)cc1O` [Onalespib]: 0.294 ± 0.019. Next, `CCc1cnn2c(NCc3ccc[n+]([O-])c3)cc(N3CCCC[C@H]3CCO)nc12` [Dinaciclib]: 0.242 ± 0.0091.

Values taken from the supplement of paper PMC10723795.
